KB-V1 MDR tox – KB-V1 MDR subline cytotoxicity | actives 3.4% (n = 400,000) | KB-V1 MDR cells viability, CellTiter-Glo, 72 h | Potency, µM (doses to about 46.1 µM), most hits filed as cytotoxic | AID 1347076; further: on the % scale 0 is the no-effect control and ±100 the full control effect; nearly all actives have a fitted effect of over 60% in size
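KB-V1 MDR subline cells in DMEM (phenol-red free, 10% FBS) exposed to compounds in qHTS concentration series for 72 h at 37 degrees C. Viability read by CellTiter-Glo luminescence; concentration-effect curves fitted after normalization and correction.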
PINK1 modulator – modulators of PINK1 expression. AID 624263. actives 0.2% (n = 410,000). PINK1 immunofluorescence, high-content cytometry, 24 h. Potency, µM (doses to about 76.6 µM), without a hit: at the top dose activation (PINK1 increase), actives largely listed as activators; active means well fitted activation curve with a large enough effect; inconclusive means small, poorly fitted or top-dose-only effect; cell line not stated here; further: % of control where 0% means no effect; nearly all actives have a fitted effect of over 65% in size
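Fluorescence from anti-PINK1 antibody, together with nuclear and cell stains, was scanned on a laser-scanning cytometer. Before staining, stable-line cells were incubated 24 hours with compounds at 5 concentrations; primary antibody 12 h at 10 degrees C.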
SW480 rereplic – induces DNA re-replication in SW480 colon adenocarcinoma cells; SW480 DNA re-replication, Hoechst DNA content imaging, 48 h; Potency, µM (series often up to 46.1 µM), without a hit: at the highest dose re-replication activation, hits mostly activators; actives 1.8% (n = 340,000); further: % of control where 0% means no effect; nearly all actives have a fitted effect of over 55% in size
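Treated cells incubate 48 hr (37 C, 5% CO2), are stained 40 min with Hoechst, and nuclear fluorescence is enumerated; a rise in nuclei with high DNA signal marks re-replication.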
MCF10A rereplic – DNA re-replication induction in MCF 10a cells | MCF 10A DNA re-replication, Hoechst nuclear intensity, 48 h | actives 2.9% (n = 350,000) | Potency, µM (top dose mostly 46.1 µM), for inactives: at the highest dose activity, positive = re-replication, hits mostly activators; further: % of control where 0% means no effect; nearly all actives have a fitted effect of over 50% in size
KB-3-1 cytotox – KB-3-1 parental cell cytotoxicity. actives 1.4% (n = 400,000). Potency, µM (highest dose often 46.1 µM), usual class: cytotoxic. AID 1347075. KB-3-1 viability, CellTiter-Glo ATP luminescence, 72 h; further: on the % scale 0 is the no-effect control and ±100 the full control effect; nearly all actives have a fitted effect of over 60% in size
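Parental KB-3-1 adenocarcinoma cells in phenol-red-free DMEM with 10% FBS were pin-treated with compounds at several concentrations, incubated 72 h at 37 °C, and viability read by CellTiter-Glo luminescence; concentration-effect curves were fitted after normalization.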
* = called active by the depositor; i = inactive; ? = inconclusive; . = no result shown; [ ] = another dose, or the depositor's remark. Shown are actives, neighbours in structure and some others; about 6.7% of the full set was active somewhere. Unless noted, the call rests on the fitted dose curve; in most records, active means well fitted curve in the direction sought with a large enough effect; inconclusive means small, poorly fitted or top-dose-only effect, or another doubt; inactive means no such curve, though single readings can be large; an effect the other way counts as inactive or inconclusive. Potency means the concentration at half of the fitted maximal effect.

SMILES | KB-V1 MDR tox | PINK1 modulator | SW480 rereplic | MCF10A rereplic | KB-3-1 cytotox
CCOc1ccc(C2C(=O)N(C3CCCCCC3)CC(=O)N2Cc2ccccc2)cc1OC (stereo not drawn) | . | 4% | . | . | .
COc1cc2c(Nc3ccc(Br)cc3F)ncnc2cc1OCC1CCN(C)CC1 | . | . | ? | 27µM* | .
O=S(=O)(Nc1c(O)ccc2ccccc12)c1cccc2ccccc12 | i | 7% | 0%[9.22 µM] | ? | i
CC1=CN2C(=N)/C(=C/c3ccco3)C(=O)N=C2S1 | i | 0% | -124% | 10% | i
CC(C)CCn1c(NCCc2ccccc2)nc2c1c(=O)n(C)c(=O)n2C | 13µM* | 2% | -3% | 20% | ?
CCOC(=O)/C=C/C(=O)Nc1cccc([N+](=O)[O-])c1 | i | -2% | . | 3.7µM* | ?
C[C@@H]1CCCCO[C@@H](CN(C)C(=O)CCCN(C)C)[C@@H](C)CN([C@H](C)CO)C(=O)c2cc(N(C)C)ccc2O1 | i | 1% | . | . | i
C=CCNC(=S)N/N=C/c1ccc(-c2cc(Cl)ccc2Cl)o1 | i | 12% | 23% | ? | i
O=c1oc2c(CN3CCN(CCO)CC3)c(O)ccc2cc1-c1ccccn1 | ? | -2% | 6.5µM* | 8.2µM* | i
Cc1[nH][nH]c(=O)c1C(c1ccc(-c2ccc(Cl)c(Cl)c2)o1)c1c(C)[nH][nH]c1=O | i | 0% | 14% | 2.9µM* | i
CCOc1ccc(N(CC(=O)Nc2ccccc2C(=O)N2CCOCC2)S(=O)(=O)c2ccc(F)cc2)cc1 | 4.6µM* | 3% | 0% | 0% | i
CN(C)/C=C1\Oc2ccc3ccccc3c2C1=O | ? | 1% | 3% | 3% | i
C=C(C)CNC(=S)N/N=C(\C)c1ccc(OC)cc1 | 16µM* | 5% | 18% | 8% | ?
Cc1[nH]c2ccccc2c1C(=O)C(=O)Nc1ccc2c(c1)OCO2 | i | 3% | -5% | -3% | i
c1ccc(CNc2nc(-c3ccccn3)nc3ccccc23)cc1 | i | ? | 24% | 13% | 16µM*
Cc1cccc(NC(=O)/C(C#N)=C\c2ccc(C(=O)O)cc2)c1 | i | -1% | 1% | 7% | i
CCOC1=C2[C@@H](CN(S(=O)(=O)c3ccc(C)cc3)[C@H]2c2ccccc2Cl)[C@H]2C(=O)N(C(C)(C)C)C(=O)[C@H]2C1 | ? | 1% | . | . | i
COc1ccc(OC)c(NS(=O)(=O)c2ccc(Cl)s2)c1 | 16µM* | 20%[38.3 µM] | ? | ? | ?
C=C1C(=O)O[C@@H]2[C@H]3O[C@]3(C)CC/C=C(\C)CC[C@@H]12 | i | 3% | -13% | 4.1µM* | i
Cc1ccccc1Cn1c(=O)n(CCC(=O)NCc2ccco2)c(=O)c2sccc21 | . | 2% | . | . | .
Cc1ccc(C)c(S(=O)(=O)N2CCCOC2CNC(=O)C(=O)NCc2ccco2)c1 (stereo not drawn) | 23µM* | 7% | 8% | -1% | ?
COC(=O)c1sc(N)c(C(=O)OC)c1COC(=O)c1c(C)noc1C | 5.2µM* | 11%[38.3 µM] | 2.9µM* | 9.2µM* | 5.2µM*
COc1ccc(CCNc2cc(C)nc3c(-c4ccccc4)c(C)nn23)cc1OC | 8.2µM* | 0% | -34% | 19% | i
Cc1nn(CC(=O)NC2CC2)c(C)c1S(=O)(=O)N(C)C | i | 0% | . | . | i
CC(=O)c1ccc(N2CCN(c3ccc(C(F)(F)F)cn3)CC2)cc1 | 7.3µM* | 22% | -18% | -53% | ?
SMILES | KB-V1 MDR tox | PINK1 modulator | SW480 rereplic | MCF10A rereplic | KB-3-1 cytotox
c1nc(SSc2ncc3n[nH]nc3n2)nc2n[nH]nc12 | ? | 1% | . | . | ?
O=C(NC(Cc1ccccc1)C(=O)O)c1ccco1 (stereo not drawn) | i | 0% | ? | 1% | i
Cc1ccc(N2C(=O)NC(NS(=O)(=O)c3ccc(Cl)cc3)(C(F)(F)F)C2=O)cc1C (stereo not drawn) | i | -1% | . | . | i
CCC(C)NC(=O)c1ccc(COc2ccccc2Cl)cc1 (stereo not drawn) | 21µM* | 0% | 2% | 3% | i
CCOC(=O)CC1=C(C(=O)OCC)C(c2cccs2)C(C#N)=C(N)O1 (stereo not drawn) | ? | -2% | -7% | -7% | i
CC(=O)c1ccc(OCc2cc(C(=O)N(C)C3CCOC3)no2)cc1 (stereo not drawn) | ? | 0% | -1% | 2% | ?

Screens deposited in PubChem by National Center for Advancing Translational Sciences (NCATS).
